We go through five molecules from PubChem BioAssay AID651744 (Broad Institute, 2012).

Among all 5,600 compounds or so, about 3,100 (55%) were called active. Roughly 3% stayed inconclusive and do not appear here. So high a share suggests a set chosen from earlier hits. Only a sample is shown. Values without a mark were called inactive.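 How the source made its calls: active means mean loss of cell viability signal at or above a set limit, and enough replicates individually reaching it; inconclusive means meets only the mean limit or only the replicate share; inactive means meets neither condition.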

This assay can be described thus: NIH/3T3 fibroblast cytotoxicity, confirmation, cytotoxicity control, cell-based, cherry-pick, single point, set 2 (AID 651744).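 Further: 0% = median of neutral control wells and 100% = median of positive control wells.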 The note with it: NIH/3T3 viability, CellTiter-Glo ATP luminescence, 90 h; at 24.9 µM; stronger effect = higher value. For orientation: In ATP-based viability assays light output follows the ATP content of the culture.
In general, inhibition refers to the relative decrease from the control value, in per cent. Consider `O=C(Cc1cccnc1)N1CCCCN2[C@@H](CO)[C@H](c3ccc(C#CC4CCCC4)cc3)[C@@H]2C1`, for which the inhibition is 105% (active).
For `COc1ccc(-c2ccc([C@H]3[C@H](CO)N4CCCCN(C(=O)Cc5ccncc5)C[C@@H]34)cc2)cc1` the value was 18.4%; for `COc1ccc(C#Cc2ccc([C@H]3[C@H](CO)N4CCCCN(C(=O)Cc5ccccc5)C[C@@H]34)cc2)cc1`, 106% (active).
For `O=C(Cc1ccccn1)N1CCCCN2[C@@H](CO)[C@@H](c3ccc(C#Cc4ccccc4)cc3)[C@@H]2C1` the value was 103% (active); for `C/C=C/c1ccc([C@H]2[C@H](CO)N3CCCCN(C(=O)Cc4ccncc4)C[C@@H]23)cc1`, 3.85%.
